{
  "source": "ChEMBL document CHEMBL4513142",
  "about": "“CO-ADD screening of Indiana University - Purdue University Indianapolis (USA) compounds”",
  "note": "Values joined by “and” are separate entries in the source; they are usually repeats but may differ in a detail not shown here. Equal values may be shown once. Measured potencies and affinities stand elsewhere.",
  "data": [
    {"test_system": "Staphylococcus aureus", "conditions": "Concentration 32 ug.mL-1; ASSAY_TEST Inhibition of Bacterial Growth; detection method Absorption (OD600); MEDIA CAMHB; plate type 384well; NBS; CORNING #3640; time 18 hr", "units": {"Inhibition": "%"}, "values": [
      {"smiles": "[C-]#[N+]c1ccc(C(=O)NC(CC=C)C(=O)NCCC)cc1", "note": "(stereo not given)", "Inhibition": 14.2},
      {"smiles": "[C-]#[N+]c1ccc(C(=O)NC(Cc2ccccc2F)C(=O)NCCC)cc1", "note": "(stereo not given)", "Inhibition": 22.89},
      {"smiles": "[C-]#[N+]c1ccc(C(=O)NC(CC)C(=O)NCCC)cc1", "note": "(stereo not given)", "Inhibition": 19.19},
      {"smiles": "CCCNC(=O)C(Cc1ccccc1C)NC(=O)c1ccc(C(F)(F)F)cc1", "note": "(stereo not given)", "Inhibition": 28.42},
      {"smiles": "[C-]#[N+]c1ccc(C(=O)NC(CC#C)C(=O)NCCC)cc1", "note": "(stereo not given)", "Inhibition": 27.84},
      {"smiles": "CCCNC(=O)C(Cc1ccccc1)NC(=O)c1ccc(F)cc1", "note": "(stereo not given)", "Inhibition": 30.52},
      {"smiles": "CCCNC(=O)C(Cc1ccc(F)cc1)NC(=O)c1ccccc1", "note": "(stereo not given)", "Inhibition": 25.83},
      {"smiles": "[C-]#[N+]c1ccc(C(=O)NC(Cc2ccc(C(F)(F)F)cc2)C(=O)NCCC)cc1", "note": "(stereo not given)", "Inhibition": 24.86},
      {"smiles": "CCCNC(=O)C(Cc1ccccc1)NC(=O)Cc1ccccc1", "note": "(stereo not given)", "Inhibition": 29.57},
      {"smiles": "[C-]#[N+]c1ccc(C(=O)NC(Cc2ccc(F)cc2)C(=O)NCCC)cc1", "note": "(stereo not given)", "Inhibition": 26.08}
    ]},
    {"test_system": "Staphylococcus aureus", "conditions": "Concentration 32 ug.mL-1; ASSAY_TEST Inhibition of Bacterial Growth; detection method Absorption (OD600); MEDIA CAMHB; plate type 384well; NBS; CORNING #3640; time 18 hr, 32 ug/mL", "values": [
      {"smiles": "O=C(NC(Cc1ccc(Cl)nc1)C(=O)O)c1ccccc1", "note": "(stereo not given)", "Inhibition": "22.85% and 23.42%"},
      {"smiles": "Cc1ccc(C(=O)NC(Cc2ccccc2C#N)C(=O)O)cc1", "note": "(stereo not given)", "Inhibition": "24.12% and 21.1%"},
      {"smiles": "NC(=O)[C@H](Cc1ccccc1)NC(=O)c1cccnc1", "Inhibition": "29.26% and 26.43%"},
      {"smiles": "Cc1ccc(C(=O)NC(Cc2cc(F)c(F)cc2F)C(=O)O)cc1", "note": "(stereo not given)", "Inhibition": "24.46% and 19.13%"},
      {"smiles": "CC(C)[C@H](NC(=O)c1cccc(C(F)(F)F)c1)C(=O)O", "Inhibition": "19.09% and 11.5%"},
      {"smiles": "O=C(NC(CCCc1ccccc1)C(=O)O)c1cccc2ccccc12", "note": "(stereo not given)", "Inhibition": "21.08% and 19.14%"},
      {"smiles": "NC(Cc1cccc(F)c1)C(=O)O.O=C(O)C(F)(F)F", "note": "(stereo not given)", "Inhibition": "11.07% and 11.98%"},
      {"smiles": "NC(=O)[C@@H]1CCCN1C(=O)c1ccccn1", "Inhibition": "30.13% and 31.7%"},
      {"smiles": "NC(Cc1ccccc1F)C(=O)O.O=C(O)C(F)(F)F", "note": "(stereo not given)", "Inhibition": "11.55% and 11.5%"},
      {"smiles": "O=C(N[C@@H](Cc1ccccc1)C(=O)O)C1CCCCC1", "Inhibition": "12.87% and 13.13%"},
      {"smiles": "NC(=O)[C@H](Cc1ccccc1)NC(=O)c1c(F)c(F)c(F)c(F)c1F", "Inhibition": "22.06% and 27.14%"},
      {"smiles": "NC(Cc1ccc(F)cc1)C(=O)O.O=C(O)C(F)(F)F", "note": "(stereo not given)", "Inhibition": "15.79% and -3.39%"},
      {"smiles": "C[C@H](NC(=O)c1ccccc1Cl)C(=O)O", "Inhibition": "13.46% and 14.36%"},
      {"smiles": "COc1cc(C(=O)N[C@@H](CC(C)C)C(=O)O)ccc1O", "Inhibition": "20.35% and 19.19%"},
      {"smiles": "CC(C)C[C@H](NC(=O)c1cccnc1)C(N)=O", "Inhibition": "11.42% and -3.35%"},
      {"smiles": "O=C(Cc1cccc(Br)c1)N[C@@H](Cc1ccccc1)C(=O)O", "Inhibition": "8.37% and -0.37%"},
      {"smiles": "NC(Cc1ccccc1I)C(=O)O.O=C(O)C(F)(F)F", "note": "(stereo not given)", "Inhibition": "9.99% and 15.72%"},
      {"smiles": "NC(Cc1ccc(F)c(F)c1)C(=O)O.O=C(O)C(F)(F)F", "note": "(stereo not given)", "Inhibition": "14.42% and 15.4%"}
    ]},
    {"test_system": "Escherichia coli", "conditions": "Concentration 32 ug.mL-1; ASSAY_TEST Inhibition of Bacterial Growth; detection method Absorption (OD600); MEDIA CAMHB; plate type 384well; NBS; CORNING #3640; time 18 hr", "units": {"Inhibition": "%"}, "values": [
      {"smiles": "[C-]#[N+]c1ccc(C(=O)NC(CC=C)C(=O)NCCC)cc1", "note": "(stereo not given)", "Inhibition": 6.66},
      {"smiles": "[C-]#[N+]c1ccc(C(=O)NC(Cc2ccccc2F)C(=O)NCCC)cc1", "note": "(stereo not given)", "Inhibition": 11.79},
      {"smiles": "[C-]#[N+]c1ccc(C(=O)NC(CC)C(=O)NCCC)cc1", "note": "(stereo not given)", "Inhibition": 3.26},
      {"smiles": "CCCNC(=O)C(Cc1ccccc1C)NC(=O)c1ccc(C(F)(F)F)cc1", "note": "(stereo not given)", "Inhibition": 15.38},
      {"smiles": "[C-]#[N+]c1ccc(C(=O)NC(CC#C)C(=O)NCCC)cc1", "note": "(stereo not given)", "Inhibition": 17.34},
      {"smiles": "CCCNC(=O)C(Cc1ccccc1)NC(=O)c1ccc(F)cc1", "note": "(stereo not given)", "Inhibition": 11.25},
      {"smiles": "CCCNC(=O)C(Cc1ccc(F)cc1)NC(=O)c1ccccc1", "note": "(stereo not given)", "Inhibition": 9.01},
      {"smiles": "[C-]#[N+]c1ccc(C(=O)NC(Cc2ccc(C(F)(F)F)cc2)C(=O)NCCC)cc1", "note": "(stereo not given)", "Inhibition": 13.88},
      {"smiles": "CCCNC(=O)C(Cc1ccccc1)NC(=O)Cc1ccccc1", "note": "(stereo not given)", "Inhibition": 14.02},
      {"smiles": "[C-]#[N+]c1ccc(C(=O)NC(Cc2ccc(F)cc2)C(=O)NCCC)cc1", "note": "(stereo not given)", "Inhibition": 15}
    ]},
    {"test_system": "Escherichia coli", "conditions": "Concentration 32 ug.mL-1; ASSAY_TEST Inhibition of Bacterial Growth; detection method Absorption (OD600); MEDIA CAMHB; plate type 384well; NBS; CORNING #3640; time 18 hr, 32 ug/mL", "values": [
      {"smiles": "O=C(NC(Cc1ccc(Cl)nc1)C(=O)O)c1ccccc1", "note": "(stereo not given)", "Inhibition": "9.12% and 5.81%"},
      {"smiles": "Cc1ccc(C(=O)NC(Cc2ccccc2C#N)C(=O)O)cc1", "note": "(stereo not given)", "Inhibition": "12.75% and 9.35%"},
      {"smiles": "NC(=O)[C@H](Cc1ccccc1)NC(=O)c1cccnc1", "Inhibition": "20.31% and 18.99%"},
      {"smiles": "Cc1ccc(C(=O)NC(Cc2cc(F)c(F)cc2F)C(=O)O)cc1", "note": "(stereo not given)", "Inhibition": "4.35% and 11.7%"},
      {"smiles": "CC(C)[C@H](NC(=O)c1cccc(C(F)(F)F)c1)C(=O)O", "Inhibition": "0.57% and -0.75%"},
      {"smiles": "NC(Cc1cccc(F)c1)C(=O)O.O=C(O)C(F)(F)F", "note": "(stereo not given)", "Inhibition": "9.03% and 16.34%"},
      {"smiles": "NC(=O)[C@@H]1CCCN1C(=O)c1ccccn1", "Inhibition": "20.95% and 16.57%"},
      {"smiles": "NC(Cc1ccccc1F)C(=O)O.O=C(O)C(F)(F)F", "note": "(stereo not given)", "Inhibition": "17.44% and 15.69%"},
      {"smiles": "O=C(N[C@@H](Cc1ccccc1)C(=O)O)C1CCCCC1", "Inhibition": "2.23% and -1.68%"},
      {"smiles": "NC(=O)[C@H](Cc1ccccc1)NC(=O)c1c(F)c(F)c(F)c(F)c1F", "Inhibition": "6.54% and 12.4%"},
      {"smiles": "NC(Cc1ccc(F)cc1)C(=O)O.O=C(O)C(F)(F)F", "note": "(stereo not given)", "Inhibition": "9.45% and 2%"},
      {"smiles": "C[C@H](NC(=O)c1ccccc1Cl)C(=O)O", "Inhibition": "2.9% and -3.06%"},
      {"smiles": "COc1cc(C(=O)N[C@@H](CC(C)C)C(=O)O)ccc1O", "Inhibition": "10.4% and 9.74%"},
      {"smiles": "CC(C)C[C@H](NC(=O)c1cccnc1)C(N)=O", "Inhibition": "-6.61% and -6.83%"},
      {"smiles": "O=C(Cc1cccc(Br)c1)N[C@@H](Cc1ccccc1)C(=O)O", "Inhibition": "5.53% and 8.68%"},
      {"smiles": "NC(Cc1ccccc1I)C(=O)O.O=C(O)C(F)(F)F", "note": "(stereo not given)", "Inhibition": "13.12% and 15.99%"},
      {"smiles": "NC(Cc1ccc(F)c(F)c1)C(=O)O.O=C(O)C(F)(F)F", "note": "(stereo not given)", "Inhibition": "15.3% and 11.55%"}
    ]}
  ]
}
